Where “and” joins values, the source holds several entries; their conditions need not be identical. Identical values can stand only once. ± gives the uncertainty stated by the source.
Tested on: HEK293T-Rex XBP1-RLuc
Assay: XBP1-RLuc splicing reporter activation, triplicate, relative to 500 nM thapsigargin (% of thapsigargin); higher = stronger IRE1/XBP1s reporter activation
Details: 6.8 µM; 18 h; screen: confirmation
Experimental: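 HEK293T-Rex cells stably expressing the ERSE-firefly luciferase (BiP promoter, ATF6-preferring) or XBP1-splicing Renilla luciferase (IRE1/XBP1s) reporter, 1536-well plates, compound at 6.8 µM for 18 hr at 37 °C; luminescence read […] and expressed as % activation = 100*(compound - median DMSO)/(median 500 nM thapsigargin - median DMSO). Primary screen was single-pass; confirmation screen in triplicate (mean ± SD).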

SMILES	XBP1-RLuc splicing reporter activation
N#Cc1c(NC(=O)c2ccc(Br)cc2)sc2c1CCCC2	1.92 ± 0.76
COc1cccc(C(=O)Nc2sc3c(c2C#N)CC(C)CC3)c1 (stereo not given)	3.54 ± 0.93
COc1ccc(/C(C)=N/OC/C(O)=C(\C#N)c2nc3ccccc3[nH]2)cc1OC	24.6 ± 1.4
Oc1ccc(-c2csc(-c3ccccc3)n2)cc1O	31.3 ± 3.1
COc1cc(/C=C/c2ccc(O)c(OC)c2)ccc1O	31.8 ± 2.2
Nc1ccc2nc(-c3ccc(Cl)cc3)[nH]c2c1	8.9 ± 0.25
O=c1cc(-c2ccc(O)c(O)c2)oc2cc(O)cc(O)c12	16.5 and 14.4
O=C(Nc1ccc2nc(NC(=O)C3CCCCC3)sc2c1)C1CCCCC1	6.08 ± 0.7
CCOc1cc(/C=C2/NC(=O)N(Cc3ccc(F)cc3)C2=O)ccc1O	33.6 ± 2.1
O=c1cc(-c2ccc(O)c(O)c2)oc2ccccc12	20.6 ± 1.5
CC(=O)Oc1ccc2cc(NC(=O)c3ccc(C)cc3)c(=O)oc2c1	12.1 ± 1.8
OCCNc1nc(Nc2ccc(Cl)c(Cl)c2)nc2ccccc12	42.7 ± 1.8
Oc1cccc(Nc2nc(-c3ccc(O)c(O)c3)cs2)c1	17.5 ± 0.67
Oc1ccc(/C=N/Nc2cccc(Cl)n2)c(O)c1	10.9 ± 0.95
C=CCNC(=O)c1sc2nc3cc(C)c(C)cc3cc2c1N	-0.518 ± 1.4
O=C(NCCc1ccccc1)c1cc(-c2cccs2)on1	5.58 ± 1
O=c1/c(=C/c2ccc(O)c(O)c2)sc2nc3ccccc3n12	6.32 ± 0.52
OCCNc1nc(Nc2ccc(Br)cc2)nc2ccccc12	23.4 ± 2.2
CCOc1ccc(NC(=O)c2ccc3c(c2)OCO3)c([N+](=O)[O-])c1	-0.432 ± 2.4
CN(c1ccccc1)S(=O)(=O)c1cccc(C(=O)NCCc2ccc(O)c(O)c2)c1	33.2 ± 0.95

SMILES	XBP1-RLuc splicing reporter activation
CC(C)c1ccc(/C=N\NC(=O)c2ccccc2)cc1	6.81 ± 0.33
O=C(N/N=C/c1cccc(O)c1O)c1ccccc1I	11.2 ± 0.69
N#C/C(=C(/O)c1cc(-c2ccccc2)nc2ccccc12)c1nc2ccccc2[nH]1	9.52 ± 1.4
O=C(/C=C/c1ccco1)Nc1ccccn1	0.777 ± 0.52
COc1cccc(/C=N/NC(=O)c2n[nH]c3c2CCCC3)c1	2.73 ± 0.56
CCCCNC(=O)c1cc(-c2ccc(F)cc2)on1	7.08 ± 0.26
Cc1nc(-c2ccc(C(=O)Nc3ccc(O)cc3)cc2)cs1	19.3 ± 0.19
C=CCNC(=O)c1cc(-c2ccc(F)cc2)on1	1.92 ± 2.1
Cc1cc(C)nc(Nc2nc(-c3ccc(O)c(O)c3)cs2)n1	13.9 ± 9.7
C/C(=N\NC(=O)c1n[nH]c2c1CCCC2)c1ccc2ccccc2c1	1.43 ± 0.96
COc1ccccc1-c1cc(C(=O)Nc2cc(C)ccc2O)no1	7.78 ± 1.3
Nc1ccc2nc(-c3ccccn3)[nH]c2c1	18.7 ± 1.1
COc1ccc(/C=C(\C#N)c2nc(-c3ccco3)cs2)cc1O	4.32 ± 0.33
CN1C(=O)/C(=C\c2ccc(O)c(O)c2)SC1=S	13.9 ± 1.8
N#Cc1c(NC(=O)c2ccc3c(c2)OCO3)sc2c1CCCC2	2.57 ± 0.57
O=C(Nc1ccccc1O)c1ccc(NS(=O)(=O)c2cccc3cccnc23)cc1	14.2 ± 3.7
Nc1ccc2nc(-c3cc(Cl)c(N)c(Cl)c3)[nH]c2c1	13.2 ± 1.2
COc1cccc(-c2nc3ccc(N)cc3[nH]2)c1	9.9 ± 1.3
Nc1ccccc1NC(=O)c1ccc(C(F)(F)F)cc1	11.1 ± 2.7
Cc1ccc(O)c(NC(=O)c2cc(-c3ccc(O)cc3)on2)c1	22.4 ± 1.8
